A selection: hits, their analogues and other compounds. The true share with any hit is near 18%.
Six1-Eya2 blk – inhibitors of human Six1/Eya2 interaction; Q15475+O00167; AlphaScreen GST-Six1/His-Eya2 binding, biochemical; stronger effect = lower value; activity change, % (concentration not given with the values); 0.56% of 360,000 active; in the data active = activity change below about -65%; inconclusive = mostly about -30% to -63%
Target sequence (O00167 whole entry, looked up): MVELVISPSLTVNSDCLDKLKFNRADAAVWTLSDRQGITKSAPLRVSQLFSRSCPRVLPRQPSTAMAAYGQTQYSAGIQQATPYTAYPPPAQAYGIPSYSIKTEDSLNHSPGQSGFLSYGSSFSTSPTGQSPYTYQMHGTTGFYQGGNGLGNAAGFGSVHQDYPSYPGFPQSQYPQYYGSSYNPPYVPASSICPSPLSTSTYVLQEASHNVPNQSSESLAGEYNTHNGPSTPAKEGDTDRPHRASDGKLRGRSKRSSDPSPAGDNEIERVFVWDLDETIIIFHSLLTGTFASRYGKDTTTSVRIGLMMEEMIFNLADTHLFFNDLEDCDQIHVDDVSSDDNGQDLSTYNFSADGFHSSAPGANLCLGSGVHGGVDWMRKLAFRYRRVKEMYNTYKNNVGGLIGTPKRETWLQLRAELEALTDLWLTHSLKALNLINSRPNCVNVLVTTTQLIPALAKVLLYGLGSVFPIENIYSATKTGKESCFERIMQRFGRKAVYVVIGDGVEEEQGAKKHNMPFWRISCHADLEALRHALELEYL
Target sequence (Q15475 whole entry, looked up): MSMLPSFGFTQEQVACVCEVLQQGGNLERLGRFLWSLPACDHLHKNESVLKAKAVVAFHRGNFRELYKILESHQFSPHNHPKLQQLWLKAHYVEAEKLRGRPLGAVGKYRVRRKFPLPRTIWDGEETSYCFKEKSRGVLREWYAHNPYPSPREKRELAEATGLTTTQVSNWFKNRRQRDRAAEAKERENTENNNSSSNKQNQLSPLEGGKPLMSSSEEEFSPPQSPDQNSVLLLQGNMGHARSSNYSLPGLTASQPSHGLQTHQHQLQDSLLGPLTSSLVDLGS
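AlphaScreen luminescence read after one hour at 37 °C in darkness. Pin-transferred compounds met GST-Six1 and His-Eya2 protein (5X stock 250 nM/500 nM) plus glutathione donor and Ni-chelate acceptor beads (5X, 50 ug/mL).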
CtBP-E1A inh – CtBP/E1A binding inhibition | AID 651724 | 0.49% of 340,000 active | activity change, % (test concentration not listed) | AlphaScreen GST-E1A/His-CtBP binding, 1536-well; stronger effect = lower value; in the data active = activity change below about -65%; inconclusive = mostly about -30% to -63%
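GST-E1A and His-tagged CtBP (125 nM each as 5X stock) were preincubated with pin-transferred compound for 2 h at 37 °C in the dark, then glutathione donor and nickel acceptor beads were added for 1 h before AlphaScreen reading.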
TDP1 inh – inhibitors of human tyrosyl-DNA phosphodiesterase TDP1; AID 485290; Q9NUW8; recombinant TDP1, AlphaScreen DNA substrate cleavage; 0.28% of 350,000 active; Potency, µM (highest dose often 130 µM), for inactives: top-dose activity change, negative = inhibition, actives largely listed as inhibitors; note: potency is the fitted concentration of half-maximal effect; nearly all actives have a fitted effect of over 40% in size
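Steps: enzyme plus compound, 15 min RT; add biotin/phosphotyrosine-FITC oligonucleotide (15 nM final), react 5 min; add donor/acceptor beads (10 ug/ml final), 10 min; read AlphaScreen. Tdp1 at 1 nM final.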
TDP1 cell noCPT – qHTS for Inhibitors of human tyrosyl-DNA phosphodiesterase 1 (TDP1): qHTS in cells in absence of CPT. DT40 Tdp1-/- hTDP1 cells, no CPT, ATP luminescence, 48 h. Potency, µM (titrated, usually from 46.2 µM), inactives show at the top dose activity change, negative = growth inhibition, actives largely listed as inhibitors. 15% of 420,000 active. AID 686978, 2013; note: potency is the fitted concentration of half-maximal effect; nearly all actives have a fitted effect of over 55% in size
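DT40 Tdp1-/-;hTDP1 cells, no CPT (DMSO vehicle only), 400 cells/well; compounds pin-transferred; ≥48 hr, 37 °C; CellTiter-Glo 30 min RT dark, luminescence read.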
DT40 TDP1 CPT – DT40-hTDP1 cell growth loss with CPT; 12% of 420,000 active; chicken DT40 Tdp1-/-;hTDP1 cells + 20 nM CPT, ATP luminescence, 48 h; Potency, µM (series often up to 46.2 µM), inactives show at the top dose activity change, negative = growth inhibition, most hits filed as inhibitors; AID 686979; note: potency is the fitted concentration of half-maximal effect; nearly all actives have a fitted effect of over 55% in size
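Chicken DT40 Tdp1-/- cells complemented with human TDP1, 400 cells/well, exposed to compounds plus 20 nM camptothecin for at least 48 h at 37 C; viability read as ATP content by CellTiter-Glo luminescence.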
IL1B secr inh – inflammasome signaling inhibition, IL-1 beta readout. THP-1 LPS/ATP IL-1B secretion, AlphaLISA, 16 h; stronger effect = lower value. activity change, % at 57.5 µM. 4.7% of 360,000 active; in the data active = activity change below about -50%; inconclusive = mostly about -30% to -49%
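THP-1 cells pretreated 1 hr with compounds (up to 57.5 uM final), then stimulated with LPS (250 ng/mL final) plus ATP (1.25 mM final); secreted IL-1B measured by AlphaLISA after 16 hr, decreased signal indicating inhibition.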
An asterisk follows results filed as active; ? = inconclusive; . = not tested or not shown. Unless noted, calls come from the whole dose curve; as a rule, active = well fitted curve in the direction sought with a large enough effect; inconclusive = small, poorly fitted or top-dose-only effect, or another doubt; inactive = no such curve, though single readings can be large; an effect the other way counts as inactive or inconclusive. % is set by controls: 0 for no effect and ±100 for the full control effect.

SMILES	Six1-Eya2 blk	CtBP-E1A inh	TDP1 inh	TDP1 cell noCPT	DT40 TDP1 CPT	IL1B secr inh
Cc1cc(C(=O)C(=O)Nc2nnc(C(C)C)s2)c(C)n1-c1ccccc1	.	.	8.6%	-10.2%	?	.
COc1cccc(NC(=O)[C@@H]2CCCN2C(=O)[C@@H]2Cc3ccccc3CN2C(=O)OC(C)(C)C)c1	1.6	-0.6	2.2%	2.4%	-28.9%	14.7
O=C(Cn1nc(-c2ccc(Cl)cc2)c2ccccc2c1=O)Nc1cccc(Br)c1	.	.	.	-8.7%	-21.2%	.
COc1ccc(CC(=S)NCCc2ccccc2)cc1	6.4	11.9	.	?	-27.5%	79.1
COc1ccccc1C(=O)Nc1ccc(S(=O)(=O)N2CCc3ccccc32)cc1	-0.3	4.3	6.6%	20.6µM*	?	-9.0
C[C@@H]1ON(C)[C@H]2C[C@H]3c4[nH]c5ccc(-c6ccc7c(c6)OCO7)cc5c4CCN3C[C@@H]12	?	-29.5	.	20.6µM*	?	-19.9
COc1ccc(NC(=O)c2oc3ccccc3c2NC(=O)c2cc(=O)c3ccccc3o2)cc1	.	.	3.7%	?	?	.
CCCc1cc(C(=O)Nc2cccc3ccccc23)n(C)n1	-7.2	4.0	4.8%	?	?	12.0
CCCC[C@H]1CCCO[C@@](C(=O)NCc2ccccc2)(C(F)(F)F)C1	.	.	-3.8%	.	.	.
CCCn1c(CCC(=O)Nc2ccc(OCC)cc2)nc2cccnc21	.	.	1.3%	?	?	.
COC(=O)c1ccc2c(=O)[nH]c(CN3c4ccccc4CC3C)nc2c1 (stereo unspecified)	-11.3	-5.2	4.1%	?	-16.1%	14.1
O=C(Nc1cccnc1Oc1ccc(Cl)cc1)c1cccc2ccccc12	8.7	8.5	0.0%	?	-10.1%	-56.9*
O=c1c2c3c(sc2nc2n1CCCCC2)CCCC3	2.6	-1.9	-8.3%	-19.9%	23.1µM*	-0.8
COc1ccc(CCNC(=O)CCCn2c(=O)c3ccccc3n(Cc3ccccc3)c2=O)cc1OC	.	.	-5.5%	16.4µM*	?	.
Cn1c(=O)c2c(-c3ccccc3)n(CCCO)cc2n(C)c1=O	.	.	5.7%	-22.1%	-10.9%	.
Nc1cc(-c2ccc(Br)cc2)nn1Cc1ccccc1	-0.9	-4.5	7.2%	-18.1%	?	-68.8*
CC1CCN(C(=O)CCc2ccc(Oc3cc([N+](=O)[O-])cc([N+](=O)[O-])c3)cc2)CC1	?	?	6.9%	?	?	-57.2*
Cc1nn(C)cc1/C=N\NC(=O)c1csc2c1CCCC2	-2.5	-0.7	2.7%	?	?	-2.5
CCc1cccc(C)c1NC(=O)c1cc(S(=O)(=O)N2CCCCCC2)cn1C	.	.	1.8%	?	?	.
COc1ccc(-c2coc3cc4oc(=O)c5ccccc5c4cc23)cc1F	4.4	-2.5	2.6%	0.651µM*	0.82µM*	42.8
COc1ccc(CCNC(=O)c2cc(COc3c(C)cccc3C)on2)c(OC)c1	5.2	-0.6	4.0%	-26.8%	23.1µM*	-8.8
Cn1c(=O)c2c(n(C)c1=O)=NC1(CCCCC1)ON=2	-9.9	-4.9	-2.4%	-26.2%	-5.1%	1.7
COc1ccc(C(=O)C(C)OC(=O)c2cccc(S(=O)(=O)Nc3cc(Cl)c(OC)cc3OC)c2)cc1 (stereo unspecified)	-14.9	-3.9	6.8%	20.6µM*	23.1µM*	-5.8
CC(C)NC(=O)[C@@H]1C[C@@]1(C)[C@@H](NC(=O)OCc1ccccc1)c1ccccc1	0.7	7.5	1.3%	-5.0%	-2.4%	17.3
COc1cccc(NC(=O)CN(C)C(=O)CNC(=O)c2ccc3ccccc3c2)c1	0.7	-0.7	.	5.2%	-1.1%	-99.8*

Compound activity from PubChem BioAssay.
